Screens: PubChem BioAssay, National Center for Advancing Translational Sciences (NCATS)
Most compounds without a hit are left out; they make up all but 3.8% or so of the library.
KCNH2 3.1 inh: inhibitors of human KCNH2 3.1 potassium channel isoform; U2OS KCNH2 3.1, thallium flux FluxOr; stronger effect = lower value; activity change, % (tested at about 1.8 µM); actives 0.95% (n = 340,000); AID 720553;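 active = maximum activity change below -70%; inconclusive = maximum activity change from -70% to -50%; inactive = maximum activity change above -50%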;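 also: thallium influx rate constant from kinetic fluorescence after stimulation buffer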
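Measured as rate of thallium-driven FluxOr signal in transduced U2OS cells carrying the 3.1 channel, read kinetically for 2 min upon stimulation; values are rate constants scaled to DMSO control wells.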
PLK1 PBD inh: inhibitors of human PLK1 polo-box domain binding. P53350. Plk1 PBD binding of FITC phosphopeptide, fluorescence polarization. Potency, µM, hits mostly inhibitors. actives 2.8% (n = 360,000); also: series mostly up to about 57 µM; nearly all actives have a fitted effect of over 65% in size
MBNL1 CUG block: inhibitors of human MBNL1 binding to CUG repeat RNA. actives 0.036% (n = 280,000). Potency, µM (titrated, usually from 57.5 µM), actives largely listed as inhibitors. Q9NR56. TR-FRET MBNL1-His/biotin-(CUG)12 binding, 665/545 ratio; active = well fitted inhibition curve with a large enough effect in the signal ratio, with a control signal flat, not every such curve was filed as active; inconclusive = small, poorly fitted or top-dose-only effect, or effect the other way, or a change in a side signal; inactive = no such curve, though single readings can be large or run the other way; the % refers to the signal ratio
Target sequence (Q9NR56 whole entry, looked up): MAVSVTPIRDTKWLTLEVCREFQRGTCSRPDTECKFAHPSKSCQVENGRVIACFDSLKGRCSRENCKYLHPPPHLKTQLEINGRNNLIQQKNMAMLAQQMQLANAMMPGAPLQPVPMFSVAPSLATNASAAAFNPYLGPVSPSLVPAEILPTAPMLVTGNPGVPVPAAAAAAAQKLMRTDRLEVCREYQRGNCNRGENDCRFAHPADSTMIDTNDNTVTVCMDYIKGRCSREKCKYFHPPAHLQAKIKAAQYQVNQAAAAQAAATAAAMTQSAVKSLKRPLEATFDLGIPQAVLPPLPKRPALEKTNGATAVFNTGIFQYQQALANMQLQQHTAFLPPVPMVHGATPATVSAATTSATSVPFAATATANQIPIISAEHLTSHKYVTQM
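Compound titration spanned 92 nM–58 uM against the MBNL1-His/biotin-(CUG)12 complex. After 60 min at room temperature with 5 nM streptavidin-XL665 and 0.055 ng/ul terbium anti-His, ratiometric 665/545 nm emission (Ex 340 nm) normalized to controls.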
KCNH2 WT inh: blocks the wildtype human KCNH2 potassium channel; Q12809; U2OS, BacMam KCNH2, thallium flux FluxOr; stronger effect = lower value; activity change, % at 1.84 µM; actives 0.37% (n = 340,000); AID 720551;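 active = maximum activity change below -70%; inconclusive = maximum activity change between -70% and -50%; inactive = maximum activity change above -50%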
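U2OS cells were transduced with wild-type KCNH2 virus (2.03 x 10^8 / mL) for 4 h at room temperature, then cultured overnight at 37 C. Thallium flux was read with FluxOr dye. Rate constants were normalized to DMSO controls.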
VDR inh: blocks the human vitamin D receptor; P11473; VDR-SRC2-3 peptide fluorescence polarization, 2 h; Potency, µM, hits mostly inhibitors; actives 0.93% (n = 400,000); AID 504847
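Two reagent solutions held at 4 deg C in the dark were dispensed, compounds pinned at 23 nl, and the mixture incubated 2 h at room temperature. Read-out: fluorescence polarization of VDR–SRC2-3 peptide binding.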
CBFb-RUNX1 inh: inhibitors of human CBF-beta and RUNX1 interaction. Q01196+Q13951. AlphaScreen CBFb-His/RUNX1-biotin binding, biochemical. Potency, µM (top dose mostly 59.8 µM), usual class: inhibitors. 230,000 tested, under 10 active
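AlphaScreen proximity signal reports loss of binding between His-tagged CBF-beta and biotin-labelled RUNX1, each at 30 nM. Proteins are pre-associated for 20 minutes, compounds added for 15 minutes, then beads for 90 minutes, all at ambient temperature.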
Numbers stand for hits; . = inactive; ? = inconclusive; / = no result shown; ! = not active in a repeat. Unless noted, calls follow the shape of the dose curve; as a rule, active = well fitted curve in the direction sought with a large enough effect; inconclusive = small, poorly fitted or top-dose-only effect, or another doubt; inactive = no such curve, though single readings can be large; an effect the other way counts as inactive or inconclusive.

SMILES	KCNH2 3.1 inh	PLK1 PBD inh	MBNL1 CUG block	KCNH2 WT inh	VDR inh	CBFb-RUNX1 inh
CCC(NC(=O)CCl)c1ccc(C)cc1 (stereo unspecified)	.	29.9µM	.	.	.	.
COc1ccc(Nc2nc3c(S(=O)(=O)c4ccc(Br)cc4)nnn3c3ccsc23)c(OC)c1	/	/	/	/	.	/
CC(=O)c1ccc(N2CCN(C(=O)c3nn(C)c4c3CS(=O)(=O)c3ccccc3-4)CC2)cc1	.	27µM	.	.	?	/
COC(=O)c1cc(Cl)c(NC(=O)/C=C/c2ccc(OC)c(OC)c2)cc1OC	.	.	?	.	.	.
CN(C)C(=O)COC(=O)c1ccc(S(=O)(=O)NCc2ccco2)cc1	.	27µM	.	.	.	.
Cn1nnnc1SCCCNCc1ccccc1OCc1ccccc1F	/	/	/	/	.	/
N#Cc1ccc(OCC(O)CN2CCN(CC(O)COc3ccc(C#N)cc3)CC2)cc1 (stereo unspecified)	-107	.	.	-147	.	/
CCOC(=O)c1c(NC2OC(=O)c3c2ccc(OC)c3OC)sc(C(=O)OC(C)(C)C)c1C (stereo unspecified)	.	23.8µM	.	.	?	.
CCOc1ccc(C(c2c(O)nc(SC)[nH]c2=O)c2c(O)nc(SC)[nH]c2=O)cc1	.	23.8µM	/	.	?	/
Cc1nn(-c2ccccc2)c(Cl)c1/C=N/Nc1ccc(S(=O)(=O)Nc2ccccc2C(=O)O)cc1[N+](=O)[O-]	.	27µM	.	.	79µM	?
COc1cccc(OC)c1C(=O)Nc1cccc(-c2nc3cc(C)cc(C)c3o2)c1	/	/	/	/	.	/
C=CCn1ccc2c([N+](=O)[O-])cccc2c1=O	.	.	/	.	.	.
CC(C)(C)c1cc(CN(CCO)CCO)cc(C(C)(C)C)c1O	.	2.1µM	.	.	?	.
Fc1ccc(-c2cn3cc(Cc4ccccc4)sc3n2)cc1	/	/	/	/	.	/
CC[C@H](C)[C@H](NC(=O)[C@H](C)NC(=O)CNC(=O)[C@H](CCCN=C(N)N)NC(=O)[C@H](C)NC(=O)[C@H](CC(C)C)NC(=O)[C@H](CCC(=O)O)NC(=O)[C@H](CC(C)C)NC(=O)[C@H](C)NC(=O)[C@@H](N)CCC(=O)O)C(=O)N[C@@H](Cc1ccccc1)C(=O)N[C@@H](CCC(N)=O)C(=O)N[C@@H](C)C(=O)O	/	/	/	/	.	.
COc1ccc(/C=C/CN2CCC(n3nccc3NC(=O)C3CC3)CC2)cc1	.	.	.	.	.	/
CC(C)N(C(=O)Nc1ccc2nsnc2c1)C(C)C	.	13.4µM	?	.	14.1µM	.
Cc1cccc(C)c1NC(=O)CN1C(=O)S/C(=C\c2cccn2-c2cccc(C(=O)O)c2)C1=O	.	42µM	.	.	.	.
COc1ccc(NC(=O)c2c(C)oc3ccc(O)c(CN4CCN(C)CC4)c23)cc1Cl	/	/	/	/	.	/
O=C(CCN1C(=O)S/C(=C\c2ccccc2)C1=O)N1CCCCC1	.	.	?	.	.	/
O=[N+]([O-])c1ccc(OCC(O)CN2CCN(c3ccccc3F)CC2)cc1 (stereo unspecified)	-97	.	?	-76	.	.
Nn1c(SCC(=O)Nc2ccc3c(c2)OCCO3)nnc(CCC(=O)O)c1=O	.	3.36µM	.	.	?	/
COc1ccc(S(=O)(=O)c2c(O)c3ccc(C(=O)Nc4ccc(F)cc4)cc3[nH]c2=O)cc1	.	30µM	.	.	?	/
Cc1cccc(OCc2nnc(SCC(=O)NCCc3ccccc3)o2)c1	.	.	.	.	.	.
O=C(NC1CCCC1)C(c1ccccn1)N(C(=O)c1csnn1)C1CCCCC1 (stereo unspecified)	.	27µM	.	.	?	.
SMILES	KCNH2 3.1 inh	PLK1 PBD inh	MBNL1 CUG block	KCNH2 WT inh	VDR inh	CBFb-RUNX1 inh
O=[N+]([O-])c1ccc2nc(CCCO)[nH]c2c1	.	.	?	.	.	.
CCOC(=O)C(=Cc1ccc(OCc2ccc([N+](=O)[O-])cc2)c(OC)c1)C(=O)OCC	.	.	?	.	79.4µM	.
O=C1/C(=C\c2ccc3c(c2)OCO3)CCC/C1=C/c1ccc2c(c1)OCO2	.	.	.	.	.	.
COc1ccc(-c2nc(Cn3c(SCc4cccc(F)c4)nc4ccncc43)c(C)o2)cc1OC	-107.1	.	.	.	.	.
O=C(O)COCCN1CCN([C@@H](c2ccccc2)c2ccc(Cl)cc2)CC1	/	/	/	/	.	.
CN(C)c1ccc(CNC(=O)CN2C(=O)CCn3nc(-c4cn(C)c5ccccc45)cc32)cc1	/	/	/	/	.	/
CCOC(=O)Cc1c(C(=O)OCC)nnc2c(-c3ccccc3)c(C)nn12	/	/	/	/	.	/
CCOC(=O)c1sc(=S)n(C)c1NC(=O)c1ccccc1Cl	.	11.9µM	.	.	?	.
COc1ccc(-c2cc(C(=O)N/N=C/c3ccc(OC)c(COCC(F)(F)C(F)F)c3)c3ccccc3n2)c(OC)c1	.	2.99µM	.	.	.	.
CCCC1(C)C(C#N)(C#N)C1(C#N)C#N	/	/	/	/	10µM	/
CN(C)C(CNC(=O)C1CCN(S(=O)(=O)c2ccccc2)CC1)c1ccccc1 (stereo unspecified)	.	34µM	.	.	.	.
COc1ccc(Nc2nn3c(=O)c4cc5c(cc4nc3s2)OCO5)c(OC)c1	/	/	/	/	.	/
Cc1ccc2cc(/C=C/C(=O)c3ccco3)c(Cl)nc2c1	.	.	.	.	?	.
Cc1cc(S(=O)(=O)Nc2ccc(-c3ccc(N4CCCCC4)nn3)cc2)c(C)cc1Cl	/	/	/	/	.	/
C=CCOc1ccc(/C=C2\SC(=Nc3cccnc3)NC2=O)cc1	.	.	.	.	.	.
O=C(O)/C=C/c1cn(Cc2ccccc2Cl)nc1-c1ccccc1	.	27µM	.	.	?	.
COc1ccc(NC(=O)CN2CCc3ccccc3C2)c(OC)c1	.	.	.	-246.6	.	/
COc1cccc(C2=N/C(=C\N(C)C)C(=O)O2)c1	.	17µM	?	.	.	.
Cc1ccccc1NC(=O)N1CCc2cc(S(=O)(=O)N3CCC(C)CC3)ccc21	/	/	/	/	.	/
CCCCCCCc1c(C#N)c(N)[nH]c(=S)c1C#N	.	24µM	.	.	?	.
Nc1ccc(N2CCOCC2)c(Cl)c1	.	24µM	.	.	.	.
CCc1cccc(-n2c(=O)c3cccnc3n2CC(=O)NCc2ccccc2)c1	/	/	/	/	.	/
O=Cc1c(Sc2ccccc2)nc2ccccn2c1=O	.	3.36µM	?	.	.	.
Cc1cc(=O)[nH]c(SCC(=O)Nc2nnc(SCc3ccccc3)s2)n1	.	24µM	.	.	.	.
CCOC(=O)c1c(N)sc2c1CCN(Cc1ccccc1)C2	/	/	/	/	40µM	.
CCN(CC)c1ccc(C(=O)OCC(=O)NC2CCCCC2C)cc1 (stereo unspecified)	.	29.9µM	.	.	.	.
CCC(=O)N1c2ccccc2CC1C(=O)NCCCN1CCN(c2ccc(F)cc2)CC1 (stereo unspecified)	/	/	/	/	.	/
Cc1ccc(S(=O)(=O)CCC(=O)Nc2ccc3nc(C)sc3c2)cc1	.	.	/	/	.	.
